The AC50 is the concentration giving half of the maximal activity seen.

Results filed as inconclusive are left out. The source made the active and inactive calls. Rule for the calls, unless noted: active = hit-call score of the fitted dose curve at least 0.9, where 1 is the maximum; inconclusive = response in the unintended direction; inactive = score below 0.9.

We go through four compounds from PubChem BioAssay (EPA / NIEHS).

The test system of assay [1] is Sodium/Iodide Symporter (NIS), SLC5A5 (gene 6528). The assay is described as follows: CPHEA_Stoker_NIS_Inhibition_RAIU: CPHEA's Radioactive Iodide Uptake (RAIU) Assay for Sodium/Iodide Symporter (NIS) Inhibition, Stoker and Laws Labs (AID 2283841). In a few lines:
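hNIS-HEK293T-EPA cells incubated 2 h at room temperature with compound (0.001–100 uM, 0.5% DMSO) and 329 pM final 125I in HBSS/10 mM HEPES, pH 7.4. Intracellular 125I counted; normalised to DMSO maximal uptake, triplicate, three biological replicates.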

The nature of assay [2]: CPHEA_Stoker_NIS_Cytotoxicity: Cytotoxicity Assessment for CPHEA's Radioactive Iodide Uptake (RAIU) Assay for Sodium/Iodide Symporter (NIS) Inhibition, Stoker and Laws Labs (AID 2283897).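 For AC50: active means loss of ATP signal versus DMSO meaning cytotoxicity.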 In a few lines:
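hNIS-HEK293T-EPA cells, human NIS expressed in HEK293T, treated 2 h with chemicals (0.001–100 uM, 0.5% final DMSO). ATP content read by CellTiter-Glo luminescence; loss of signal analysed relative to DMSO.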

In assay [3] the target is chicken Estrogen Receptor (ERa), ESR1 (gene 396099) (UniProt P06212). The assay is described as follows: ATG_chERa_XSP2: Attagene TRANS-FACTORIAL Multi-Species (XSP2) HepG2 Assay for chicken Estrogen Receptor (ERa) (AID 2283817).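 Note: actives raise reporter signal above DMSO so AC50 reflects ER activation.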 In a few lines: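 Transiently transfected HepG2 cells expressing chimeric chicken ERa-GAL4 reporter units, dosed 24 h with 3 nM 6-alpha-fluorotestosterone and 1.5 nM norgestrel present. Reporter mRNA measured by RT-PCR and capillary electrophoresis; gain-of-signal fitted relative to DMSO.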

For assay [4], the system named is zebrafish Estrogen Receptor (ER2a), gene 317734. Description: ATG_zfER2a_XSP2: Attagene TRANS-FACTORIAL Multi-Species (XSP2) HepG2 Assay for zebrafish Estrogen Receptor (ER2a) (AID 2283818).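 Note: hits raise reporter mRNA so AC50 reflects activation of zebrafish ER2a.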 In a few lines:
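HepG2 cells transiently transfected with GAL4-UAS reporter units and chimeric zebrafish ER2a-Gal4, exposed 24 h; medium contains 3 nM 6-alpha-fluorotestosterone and 1.5 nM norgestrel. Reporter mRNA quantified by RT-PCR, HpaI digestion, capillary electrophoresis; gain versus DMSO.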

The test system of assay [5] is chicken Androgen Receptor (AR), gene 422165. The assay is described as follows: ATG_chAR_XSP2: Attagene TRANS-FACTORIAL Multi-Species (XSP2) HepG2 Assay for chicken Androgen Receptor (AR) (AID 2283819).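 Note: hits raise reporter mRNA above DMSO so potency is for activation.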 In a few lines: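 HepG2 cells transiently transfected with chicken AR–GAL4 chimeric reporter constructs, stimulated with 3 nM 6-alpha-fluorotestosterone plus 1.5 nM norgestrel, dosed 24 h. Reporter mRNA quantified by RT-PCR and capillary electrophoresis; gain of signal fitted versus DMSO.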

The test system of assay [6] is frog Estrogen Receptor (ER), gene 398734. Description: ATG_frER1_XSP2: Attagene TRANS-FACTORIAL Multi-Species (XSP2) HepG2 Assay for frog Estrogen Receptor (ER) (AID 2283821).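 Note: hits raise reporter mRNA above DMSO baseline so potency means agonist or activator.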 The essentials: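 HepG2 cells transiently transfected with GAL4-UAS reporter units expressing a chimeric frog ER-Gal4 protein; 24 h exposure. Reporter mRNA quantified by RT-PCR, fluorescent labelling and capillary electrophoresis; gain of signal fitted against DMSO baseline.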

In assay [7] the test system is zebrafish Estrogen Receptor (ER2b), gene 317733. The assay is described as follows: ATG_zfER2b_XSP2: Attagene TRANS-FACTORIAL Multi-Species (XSP2) HepG2 Assay for zebrafish Estrogen Receptor (ER2b) (AID 2283823).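 Note: fitted upward as reporter gain over DMSO so potency reflects activation.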 In a few lines:
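In this multiplexed trans-activation format, HepG2 cells expressing exogenous NR-Gal4 fusions drive GAL4-UAS reporters. Exposure lasts 24 h, and reporter mRNA induction is read by RT-PCR with capillary electrophoresis detection.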

Assay [8] has as its target Estrogen receptor (Homo sapiens) (UniProt P03372). The assay is described as follows: ATG_hERa_XSP2: Attagene TRANS-FACTORIAL Multi-Species (XSP2) HepG2 Assay for human Estrogen Receptor (ERa) (AID 2283827). The essentials:
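HepG2 cells transiently transfected with multiplexed GAL4-UAS reporters driven by chimeric receptor-Gal4 proteins, dosed 24 h with 3 nM 6-alpha-fluorotestosterone and 1.5 nM norgestrel present. Reporter mRNA by RT-PCR and capillary electrophoresis; gain-of-signal fit versus DMSO.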

Assay [9] has as its system frog Estrogen Receptor (ER2), gene 100174814. Description: ATG_frER2_XSP2: Attagene TRANS-FACTORIAL Multi-Species (XSP2) HepG2 Assay for frog Estrogen Receptor (ER2) (AID 2283828). The essentials: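 HepG2 cells transiently transfected with multiplexed GAL4-UAS reporter units expressing chimeric frog ER2–Gal4 protein; reporter mRNA measured 24 h after chemical dosing by RT-PCR, fluorescent labeling and capillary electrophoresis. Gain-of-signal fitted relative to DMSO baseline.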

In assay [10] the target is Peroxisome proliferator-activated receptor gamma (Homo sapiens) (UniProt P37231). Description: ATG_hPPARg_XSP2: Attagene TRANS-FACTORIAL Multi-Species (XSP2) HepG2 Assay for human Peroxisome Proliferator-activated Receptor gamma (PPARg) (AID 2283829).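 Note: actives raise reporter mRNA above DMSO so AC50 reflects PPARg activation.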 In a few lines:
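Multiplexed transactivation in transfected HepG2 liver cells. Gal4-chimeric receptor activity reported as induced reporter transcript after 24 h.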

The target in assay [11] is mouse Peroxisome Proliferator-activated Receptor gamma (PPARg), Pparg (gene 19016) (UniProt P37238). Description: ATG_mPPARg_XSP2: Attagene TRANS-FACTORIAL Multi-Species (XSP2) HepG2 Assay for mouse Peroxisome Proliferator-activated Receptor gamma (PPARg) (AID 2283830).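 Note: hits are gains in reporter mRNA above DMSO so AC50 marks activation.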 The essentials: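 HepG2 cells transiently transfected with GAL4-UAS reporter units for chimeric NR-Gal4 proteins including mouse PPARg, exposed 24 h; medium contained 3 nM 6-alpha-fluorotestosterone and 1.5 nM norgestrel. Reporter mRNA quantified by RT-PCR, HpaI digestion and capillary electrophoresis, vs DMSO.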

For assay [12], the target named is Nuclear receptor subfamily 1 group I member 2 (Mus musculus) (UniProt O54915). Description: ATG_mPXR_XSP2: Attagene TRANS-FACTORIAL Multi-Species (XSP1) HepG2 Assay for mouse Pregnane X Receptor (PXR) (AID 2283831). The essentials: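 Human liver HepG2 cells expressing exogenous receptor-GAL4 chimeras were exposed to test chemicals for 24 h. Induction of reporter mRNA was scored as gain of fluorescence signal over DMSO controls.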

In assay [13] the test system is zebrafish Peroxisome Proliferator-activated Receptor gamma (PPARg), gene 557037. The assay is described as follows: ATG_zfPPARg_XSP2: Attagene TRANS-FACTORIAL Multi-Species (XSP2) HepG2 Assay for zebrafish Peroxisome Proliferator-activated Receptor gamma (PPARg) (AID 2283833).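 Note: actives increase reporter signal over DMSO so AC50 reflects activation.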 The essentials:
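Cell-based transactivation of a chimeric zebrafish PPARg-GAL4 receptor was assessed in transiently transfected HepG2 cells after 24 h of treatment. Reporter mRNA induction, detected fluorescently after RT-PCR, was analysed in the positive direction against DMSO.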

Assay [14] deals with turtle Thyroid Hormone Receptor, alpha (TRa), gene 101949057. Description: ATG_trTRa_XSP2: Attagene TRANS-FACTORIAL Multi-Species (XSP1) HepG2 Assay for turtle Thyroid Hormone Receptor, alpha (TRa) (AID 2283834).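 Note: hits raise reporter mRNA over the DMSO baseline so AC50 marks activators.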 In a few lines: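 Gain-of-signal reporter transcription measured in transiently transfected HepG2 at 24 h post-dose. Fluorescent RT-PCR products were resolved by capillary electrophoresis and compared with DMSO vehicle.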

The nature of assay [15]: ATG_M_61_XSP2: Attagene TRANS-FACTORIAL Multi-Species (XSP2) HepG2 Assay for M61 Transcription Factor (Internal Marker) (AID 2283835; active = hit-call score of the fitted dose curve at least 0.9, where 1 is the maximum; inactive = score below 0.9;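 note: active means a rise in signal above the DMSO baseline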). The essentials:
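HepG2 cells transiently transfected with multiple GAL4-UAS reporter units; reporter mRNA measured 24 h after dosing by RT-PCR, fluorescent labelling and capillary electrophoresis. Medium contained 3 nM 6-alpha-fluorotestosterone and 1.5 nM norgestrel; internal marker, DMSO baseline.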

For assay [16], the target named is frog Thyroid hormone Receptor alpha (TRa), thra-a (gene 397942) (UniProt P15204). Description: ATG_frTRa_XSP2: Attagene TRANS-FACTORIAL Multi-Species (XSP2) HepG2 Assay for frog Thyroid hormone Receptor alpha (TRa) (AID 2283839).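 Note: AC50 reflects induction of frog TRa-driven reporter mRNA above DMSO baseline.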 In a few lines:
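Frog thyroid receptor alpha was tested as an exogenous NR-Gal4 fusion in transiently transfected HepG2 cells. After 24 h chemical treatment, reporter mRNA induction was quantified by RT-PCR and capillary electrophoresis, with gain-of-signal analysed relative to DMSO.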

The target of assay [17] is zebrafish Thyroid Hormone Receptor alpha (TRa), thraa (gene 30670) (UniProt Q98867). The assay is described as follows: ATG_zfTRa_XSP2: Attagene TRANS-FACTORIAL Multi-Species (XSP1) HepG2 Assay for zebrafish Thyroid Hormone Receptor alpha (TRa) (AID 2283832).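 Note: actives raise zebrafish TRa-Gal4 reporter transcript above DMSO baseline.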 In a few lines:
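HepG2 cells transiently transfected with multiplexed GAL4-UAS reporter units expressing chimeric NR-Gal4 proteins; 24 h after dosing, reporter mRNA measured by RT-PCR, FAM labelling, HpaI digestion and capillary electrophoresis; gain of signal versus DMSO baseline.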

Assay [18] concerns the target zebrafish Thyroid Hormone Receptor beta (TRb), thrb (gene 30607) (UniProt Q9PVE4). Description: ATG_zfTRb_XSP2: Attagene TRANS-FACTORIAL Multi-Species (XSP1) HepG2 Assay for zebrafish Thyroid Hormone Receptor beta (TRb) (AID 2283836).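 Note: potency for induction of reporter signal above DMSO so agonist direction.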 In a few lines: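 HepG2 cells transiently transfected with multiplexed GAL4-UAS reporter units expressing chimeric NR-Gal4 proteins; read 24 h after dosing. Reporter mRNA quantified by RT-PCR, 6-FAM labelling, HpaI digest and capillary electrophoresis; gain of signal fitted relative to DMSO.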

Assay [19] has as its target human Thyroid hormone Receptor alpha (TRa), THRA (gene 7067) (UniProt P10827). Description: ATG_hTRa_XSP2: Attagene TRANS-FACTORIAL Multi-Species (XSP2) HepG2 Assay for human Thyroid hormone Receptor alpha (TRa) (AID 2283838). In a few lines: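 HepG2 cells transiently transfected with multiplexed GAL4-UAS reporter units and exogenous NR-GAL4 chimeras; 24 h chemical exposure with 3 nM 6-alpha-fluorotestosterone and 1.5 nM norgestrel present. Reporter mRNA measured by RT-PCR, FAM labelling, HpaI digestion, capillary electrophoresis; gain-of-signal versus DMSO.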

Assay [20] has as its target human Thyroid hormone Receptor beta (TRb), THRB (gene 7068) (UniProt P10828). Description: ATG_hTRb_XSP2: Attagene TRANS-FACTORIAL Multi-Species (XSP2) HepG2 Assay for human Thyroid hormone Receptor beta (TRb) (AID 2283840).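 Note: actives raise reporter mRNA so potency reflects agonist-like gain of signal.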 The essentials: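 In this cell-based multiplex, HepG2 liver cells carrying transfected GAL4-UAS reporter constructs are exposed to chemical for 24 hours, then reporter transcripts are measured by RT-PCR with capillary electrophoresis, scored as gain of signal against DMSO.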

Sequence of mouse Peroxisome Proliferator-activated Receptor gamma (PPARg), Pparg (gene 19016) (P37238 whole entry, looked up, the tested form may be a part): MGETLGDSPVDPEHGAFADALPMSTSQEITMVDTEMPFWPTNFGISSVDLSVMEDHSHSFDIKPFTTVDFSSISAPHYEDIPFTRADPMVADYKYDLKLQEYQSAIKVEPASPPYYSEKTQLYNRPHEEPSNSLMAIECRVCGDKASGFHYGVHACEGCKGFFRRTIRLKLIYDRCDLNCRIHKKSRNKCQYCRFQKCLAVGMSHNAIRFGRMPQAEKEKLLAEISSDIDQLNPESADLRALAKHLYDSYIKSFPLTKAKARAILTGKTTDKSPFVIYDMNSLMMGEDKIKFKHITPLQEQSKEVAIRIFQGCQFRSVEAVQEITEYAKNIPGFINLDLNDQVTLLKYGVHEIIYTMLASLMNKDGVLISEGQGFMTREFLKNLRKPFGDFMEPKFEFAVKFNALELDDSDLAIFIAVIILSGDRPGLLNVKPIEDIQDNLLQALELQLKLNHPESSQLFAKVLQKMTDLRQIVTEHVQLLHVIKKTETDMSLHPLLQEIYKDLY
Sequence of Nuclear receptor subfamily 1 group I member 2 (Mus musculus) (O54915 whole entry, looked up, the tested form may be a part): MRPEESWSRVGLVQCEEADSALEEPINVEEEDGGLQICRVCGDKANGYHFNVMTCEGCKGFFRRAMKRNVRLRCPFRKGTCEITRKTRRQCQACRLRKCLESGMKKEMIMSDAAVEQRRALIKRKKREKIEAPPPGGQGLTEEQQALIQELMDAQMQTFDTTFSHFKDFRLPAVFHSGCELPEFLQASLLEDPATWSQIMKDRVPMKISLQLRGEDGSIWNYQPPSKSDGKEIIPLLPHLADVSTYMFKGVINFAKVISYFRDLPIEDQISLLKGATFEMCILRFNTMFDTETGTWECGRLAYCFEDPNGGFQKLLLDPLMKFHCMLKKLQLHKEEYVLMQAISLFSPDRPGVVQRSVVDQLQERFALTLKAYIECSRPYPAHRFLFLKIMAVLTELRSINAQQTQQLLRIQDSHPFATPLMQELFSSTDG
Sequence of frog Thyroid hormone Receptor alpha (TRa), thra-a (gene 397942) (P15204 whole entry, looked up, the tested form may be a part): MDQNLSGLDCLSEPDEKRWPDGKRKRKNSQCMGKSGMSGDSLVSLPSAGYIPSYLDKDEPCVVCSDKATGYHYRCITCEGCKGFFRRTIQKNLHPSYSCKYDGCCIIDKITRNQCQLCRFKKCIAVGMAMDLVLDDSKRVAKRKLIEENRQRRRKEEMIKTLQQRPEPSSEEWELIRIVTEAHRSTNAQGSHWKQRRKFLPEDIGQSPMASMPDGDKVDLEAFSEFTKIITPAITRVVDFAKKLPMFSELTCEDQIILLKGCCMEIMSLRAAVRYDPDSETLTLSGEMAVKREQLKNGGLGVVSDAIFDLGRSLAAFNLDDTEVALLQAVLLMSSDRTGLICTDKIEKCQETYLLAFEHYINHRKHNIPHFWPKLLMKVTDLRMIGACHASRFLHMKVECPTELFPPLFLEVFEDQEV
Sequence of Estrogen receptor (Homo sapiens) (P03372 whole entry, looked up, the tested form may be a part): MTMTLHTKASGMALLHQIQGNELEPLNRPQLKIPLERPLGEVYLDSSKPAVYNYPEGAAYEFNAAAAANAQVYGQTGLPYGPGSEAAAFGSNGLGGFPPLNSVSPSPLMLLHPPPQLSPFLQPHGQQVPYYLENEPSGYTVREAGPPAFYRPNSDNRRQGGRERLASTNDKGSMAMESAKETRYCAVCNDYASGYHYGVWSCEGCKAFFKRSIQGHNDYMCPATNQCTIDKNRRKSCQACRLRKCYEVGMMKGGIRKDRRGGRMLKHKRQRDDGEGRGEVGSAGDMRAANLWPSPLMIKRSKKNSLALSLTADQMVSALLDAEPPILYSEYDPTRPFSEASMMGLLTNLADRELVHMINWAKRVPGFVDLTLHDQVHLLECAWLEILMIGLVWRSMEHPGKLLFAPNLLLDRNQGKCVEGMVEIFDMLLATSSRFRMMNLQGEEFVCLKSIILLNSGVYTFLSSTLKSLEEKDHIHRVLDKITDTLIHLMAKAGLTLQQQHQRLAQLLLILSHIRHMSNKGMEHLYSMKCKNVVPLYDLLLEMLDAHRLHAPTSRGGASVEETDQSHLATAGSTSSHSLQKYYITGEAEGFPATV
Sequence of Peroxisome proliferator-activated receptor gamma (Homo sapiens) (P37231 whole entry, looked up, the tested form may be a part): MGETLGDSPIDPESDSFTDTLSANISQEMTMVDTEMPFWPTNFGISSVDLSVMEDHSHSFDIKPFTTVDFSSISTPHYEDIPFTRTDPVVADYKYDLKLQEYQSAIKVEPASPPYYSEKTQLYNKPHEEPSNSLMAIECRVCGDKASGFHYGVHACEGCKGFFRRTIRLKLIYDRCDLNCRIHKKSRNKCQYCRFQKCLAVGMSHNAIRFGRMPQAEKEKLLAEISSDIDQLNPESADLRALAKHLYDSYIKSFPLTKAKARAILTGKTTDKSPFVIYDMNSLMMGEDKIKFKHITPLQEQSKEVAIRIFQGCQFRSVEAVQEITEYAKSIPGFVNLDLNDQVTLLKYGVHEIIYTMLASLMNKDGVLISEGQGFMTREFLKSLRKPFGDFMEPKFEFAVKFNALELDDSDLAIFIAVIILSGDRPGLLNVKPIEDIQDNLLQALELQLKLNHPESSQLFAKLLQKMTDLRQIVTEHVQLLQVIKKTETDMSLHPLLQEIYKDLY
Sequence of chicken Estrogen Receptor (ERa), ESR1 (gene 396099) (P06212 whole entry, looked up, the tested form may be a part): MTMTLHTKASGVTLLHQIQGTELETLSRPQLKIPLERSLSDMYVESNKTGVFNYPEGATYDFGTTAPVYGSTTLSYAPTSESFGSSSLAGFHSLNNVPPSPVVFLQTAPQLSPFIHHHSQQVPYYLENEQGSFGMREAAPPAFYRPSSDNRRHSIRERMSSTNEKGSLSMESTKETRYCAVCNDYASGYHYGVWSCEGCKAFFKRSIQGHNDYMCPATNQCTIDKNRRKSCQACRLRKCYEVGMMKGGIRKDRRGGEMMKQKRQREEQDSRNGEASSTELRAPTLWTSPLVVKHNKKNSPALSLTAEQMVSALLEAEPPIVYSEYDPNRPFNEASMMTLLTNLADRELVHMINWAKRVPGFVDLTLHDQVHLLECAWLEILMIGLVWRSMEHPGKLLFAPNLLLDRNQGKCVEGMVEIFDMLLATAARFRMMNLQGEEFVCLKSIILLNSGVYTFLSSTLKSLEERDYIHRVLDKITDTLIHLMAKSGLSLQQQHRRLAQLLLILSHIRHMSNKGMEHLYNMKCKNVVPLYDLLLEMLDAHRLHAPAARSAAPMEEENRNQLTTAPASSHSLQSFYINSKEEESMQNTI
Sequence of human Thyroid hormone Receptor beta (TRb), THRB (gene 7068) (P10828 whole entry, looked up, the tested form may be a part): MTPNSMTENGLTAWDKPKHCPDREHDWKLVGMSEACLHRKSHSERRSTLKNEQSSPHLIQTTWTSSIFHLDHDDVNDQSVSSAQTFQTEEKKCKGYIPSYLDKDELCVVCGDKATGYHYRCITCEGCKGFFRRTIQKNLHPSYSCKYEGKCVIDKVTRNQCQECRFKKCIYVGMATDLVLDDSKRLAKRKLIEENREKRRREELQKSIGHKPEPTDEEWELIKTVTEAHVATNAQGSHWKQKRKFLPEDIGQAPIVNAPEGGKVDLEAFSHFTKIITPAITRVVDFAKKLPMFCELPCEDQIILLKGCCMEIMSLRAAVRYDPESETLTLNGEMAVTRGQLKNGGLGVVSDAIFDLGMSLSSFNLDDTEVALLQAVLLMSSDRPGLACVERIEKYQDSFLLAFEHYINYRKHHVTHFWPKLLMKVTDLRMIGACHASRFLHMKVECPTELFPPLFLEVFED
Sequence of zebrafish Thyroid Hormone Receptor beta (TRb), thrb (gene 30607) (Q9PVE4 whole entry, looked up, the tested form may be a part): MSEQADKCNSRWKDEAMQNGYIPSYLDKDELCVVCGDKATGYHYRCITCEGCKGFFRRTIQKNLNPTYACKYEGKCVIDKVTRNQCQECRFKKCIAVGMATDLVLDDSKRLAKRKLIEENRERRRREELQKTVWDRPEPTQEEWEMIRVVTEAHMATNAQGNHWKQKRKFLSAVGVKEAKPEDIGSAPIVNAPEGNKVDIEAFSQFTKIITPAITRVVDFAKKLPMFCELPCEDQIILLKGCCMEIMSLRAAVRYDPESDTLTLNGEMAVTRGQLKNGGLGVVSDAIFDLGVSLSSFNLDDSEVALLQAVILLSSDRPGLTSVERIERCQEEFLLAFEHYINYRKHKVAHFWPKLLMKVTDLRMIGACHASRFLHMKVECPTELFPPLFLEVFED
Sequence of human Thyroid hormone Receptor alpha (TRa), THRA (gene 7067) (P10827 whole entry, looked up, the tested form may be a part): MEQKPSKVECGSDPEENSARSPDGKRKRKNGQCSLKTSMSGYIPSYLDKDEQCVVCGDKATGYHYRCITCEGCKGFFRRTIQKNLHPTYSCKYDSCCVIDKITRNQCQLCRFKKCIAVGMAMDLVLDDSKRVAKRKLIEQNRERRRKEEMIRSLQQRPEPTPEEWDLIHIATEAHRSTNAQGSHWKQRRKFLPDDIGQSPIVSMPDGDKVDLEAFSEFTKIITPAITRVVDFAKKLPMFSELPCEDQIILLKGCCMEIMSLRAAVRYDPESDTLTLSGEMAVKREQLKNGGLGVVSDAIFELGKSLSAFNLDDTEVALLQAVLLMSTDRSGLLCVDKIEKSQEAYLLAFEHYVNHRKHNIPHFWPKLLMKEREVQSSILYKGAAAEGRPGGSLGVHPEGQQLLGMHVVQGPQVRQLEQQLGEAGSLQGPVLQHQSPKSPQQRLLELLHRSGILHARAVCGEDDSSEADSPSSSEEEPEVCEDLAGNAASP
Sequence of zebrafish Thyroid Hormone Receptor alpha (TRa), thraa (gene 30670) (Q98867 whole entry, looked up, the tested form may be a part): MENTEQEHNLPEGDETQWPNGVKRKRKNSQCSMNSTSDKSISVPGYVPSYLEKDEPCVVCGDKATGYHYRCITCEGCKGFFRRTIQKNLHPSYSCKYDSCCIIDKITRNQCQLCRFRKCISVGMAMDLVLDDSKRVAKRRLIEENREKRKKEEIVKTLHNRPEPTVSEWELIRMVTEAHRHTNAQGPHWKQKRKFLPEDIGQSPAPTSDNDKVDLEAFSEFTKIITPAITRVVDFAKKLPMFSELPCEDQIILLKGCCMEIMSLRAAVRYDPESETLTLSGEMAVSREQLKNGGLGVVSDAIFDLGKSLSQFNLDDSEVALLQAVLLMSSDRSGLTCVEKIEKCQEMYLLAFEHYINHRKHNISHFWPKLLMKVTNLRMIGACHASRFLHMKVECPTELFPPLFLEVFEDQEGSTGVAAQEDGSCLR

Consider `Cn1cc[nH]c1=S`, for which the outcome in [1] and in assay [2] was inactive.

Consider `C=CCc1cc(S(=O)(=O)c2ccc(O)c(CC=C)c2)ccc1O`, for which the AC50 in assay [3] is 3.5 µM (active); in [5] it was 8.4 µM (active); in assay [6], 8.79 µM (active); in assay [7] it was 17.4 µM (active); in assay [8], 2.71 µM (active); in assay [10], 5.26 µM (active). Moreover, the AC50 is 19.2 µM (active) in assay [11], 1.72 µM (active) in [16], 38.9 µM (active) in assay [1] and 36.8 µM (active) in assay [2]. Moreover, the compound was classed as inactive in assay [4], in assay [9], in assay [12], in [13], in [14] and in [15].

Take `CC(C)c1nnc2ccc(-c3ocnc3-c3cc(F)ccc3F)cn12`: the result in assay [1] and in assay [2] was inactive.

`CC(C)C(=O)Nc1ccc([N+](=O)[O-])c(C(F)(F)F)c1`: the outcome in assay [3], in [4], in assay [9], in [17], in assay [13] and in assay [15] was inactive. Further, the outcome in assay [1] and in assay [2] was inactive. For the same compound, the AC50 is 26.3 µM (active) in assay [6]; 70.8 µM (active) in assay [7]; 27.2 µM (active) in assay [8]; 53.9 µM (active) in assay [10]; 82.6 µM (active) in assay [11]; 100 µM (active) in assay [12]. Besides, the half-maximal activity concentration (AC50) in assay [14] is 35.9 µM (active); in [18], 65.2 µM (active); in assay [19] it was 50.1 µM (active); in assay [16], 42.2 µM (active); in assay [20], 62.4 µM (active).
